# Bioassay records as filed in PubChem.
# In the library only some 9.4% were active in any assay of this set; here they are far more common.
# SARS PLP yeast – qHTS of Yeast-based Assay for SARS-CoV PLP | Potency, µM (doses to about 32.9 µM), without a hit: at the highest dose activity, positive = growth rescue, hits mostly activators | hit rate 0.19% among 330,000 | AID 485353, 2010 | S. cerevisiae expressing SARS-CoV PLpro, growth rescue; calls by dose curve; also: 0% is about no effect; nearly all actives have a fitted effect of over 55% in size
# AMA1-RON2 inh – qHTS for Inhibitors of AMA1-RON; Towards Development of Antimalarial Drug Lead: Primary Screen. Plasmodium falciparum AMA1 (3D7) - RON2 peptide interaction. AlphaScreen AMA1-biotinylated RON2 peptide binding. AID 720542, 2013. hit rate 0.2% among 360,000. Potency, µM (series often up to 58.2 µM), without a hit: at the highest dose activity change, negative = inhibition, actives largely listed as inhibitors;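 also: 0% = vehicle wells and -100% = peptide control; nearly all actives have a fitted effect of over 45% in size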
#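 AMA1 (3D7) with his tag at 25 nM final met compounds first, then biotinylated RON2 peptide at 25 nM; detection used donor plus acceptor beads, 10 µg/mL apiece, read by AlphaScreen after 30 min at room temperature.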
# Pf growth 48h – Primary qHTS for delayed death inhibitors of the malarial parasite plastid, 48 hour incubation. hit rate 5.9% among 310,000. P. falciparum luciferase growth in erythrocytes, 48 h. Potency, µM (series often up to 28.7 µM), inactives show at the top dose activity change, negative = inhibition, hits mostly inhibitors; also: % is scaled to controls: 0 for no effect and ±100 for the full control effect
#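 Growth was read as firefly luciferase luminescence after a 48 h, 37 C, 5% CO2 exposure of compounds to reporter-bearing P. falciparum cultures (0.1% parasitemia, 2% hematocrit final) in Albumax-supplemented RPMI 1640.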
# Pf growth 96h – Primary qHTS for delayed death inhibitors of the malarial parasite plastid, 96 hour incubation. hit rate 6.9% among 320,000. P. falciparum luciferase reporter growth, 96 h. AID 504834, 2011. Potency, µM (series often up to 28.7 µM), inactives show at the highest dose activity change, negative = inhibition, most hits filed as inhibitors; also: % is scaled to controls: 0 for no effect and ±100 for the full control effect
#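 Compounds incubated with erythrocytes infected by luciferase-expressing P. falciparum (2% hematocrit, 0.05% parasitemia final) for 96 hours, 37 C in 5% CO2. Growth inhibition scored as decreased luciferase luminescence.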
# * hit, by the source's call; i = inactive; u = inconclusive; x = no result shown; [ ] = remark or other dose. Unless noted, calls follow the shape of the dose curve; as a rule, active = well fitted curve in the direction sought with a large enough effect; inconclusive = small, poorly fitted or top-dose-only effect, or another doubt; inactive = no such curve, though single readings can be large; an effect the other way counts as inactive or inconclusive. Potency is read from the fitted curve at half-maximal effect.
SMILES,SARS PLP yeast,AMA1-RON2 inh,Pf growth 48h,Pf growth 96h
Cc1ccc(C)c(OCCn2cc(/C=C(\C#N)C(=O)NCc3cccs3)c3ccccc32)c1,0.8%,-15.7%,4.65µM*,3.29µM*
O=C1NC2(CCCCCC2)C(=O)N1Cc1ccc(Cl)cc1Cl,-1.8%,3.9%,1.0%,32.8%
COC(=O)C1=C(c2ccccc2OCc2ccccc2)C[C@@H]2CC[C@H]1N2C(=O)NCCCOC(C)C,-14.9%,-0.9%,u,5.22µM*
CCOC(=O)C(C)Sc1nnc(NC(=O)c2cccc([N+](=O)[O-])c2C)s1 (stereo not given),-5.2%,-1.7%[2.32 µM],-6.4%,u
COc1ccc(N(CC(=O)NC2CC3CCC2C3)S(=O)(=O)c2ccc(C)cc2)cc1 (stereo not given),-5.2%,7.1%,-17.8%,13.1µM*
NC1=NC[C@@H](Cc2ccc(O)cc2)N1CCc1cc(C(F)(F)F)cc(C(F)(F)F)c1,-0.7%,13.9%,5.86µM*,3.29µM*
O=C(CCN1C(=O)/C(=C/c2ccccc2Cl)SC1=S)N1CCCC1,2.1%,-13.0%,u,u
CCCCOCCCNC(=O)C1CCCCC1,-1.7%,1.5%,4.3%,8.28µM*
O=C(CCCN1C(=O)/C(=C/c2ccccc2Cl)SC1=S)N1CCCC1,-25.5%,-27.0%,u,9.28µM*
CCC(=O)Nc1sc(C(=O)Nc2ccccc2OC)c(C)c1C(=O)OC,0.7%,22.4%,-13.1%,-6.9%
Cc1ccnc(NC(=O)c2ccc(NS(=O)(=O)/C=C/c3ccccc3)cc2)c1,-0.2%,-7.0%,21.8%,-16.4%
CCC(=O)Nc1cccc(C2=NN(c3ccccc3)C(c3ccc(OC)cc3)C2)c1 (stereo not given),-5.9%,54.0%,u,13.1µM*
O=C(NCCOc1ccccc1)C1CCC(=O)N(CCc2ccccn2)C1 (stereo not given),-3.8%,-6.0%,33.7%,u
Cn1nccc1C(=O)N1CCN(c2cccc(C(F)(F)F)c2)CC1,-1.1%,-6.7%,0.5%,24.5%
CCN(CC(=O)Nc1ccccc1SC)Cc1nc2ccccc2c(=O)[nH]1,1.4%,104.6%,55.1%,-16.2%
COc1cc(-c2cc(C(=O)Nc3cc(S(=O)(=O)N4CCOCC4)ccc3C)c3ccccc3n2)cc(OC)c1OC,2.7%,2.1%,2.94µM*,1.04µM*
Cc1ccc(-n2nc(C)c3c(C)c(CCC(=O)NC(C)c4ccccc4)c(C)nc32)cc1 (stereo not given),-3.8%,-1.7%,x,9.28µM*
COC(=O)NNC(=O)c1ccc(C)c(Br)c1,-29.2%,9.7%,14.1%,u
O=C(CSc1nc2ccc([N+](=O)[O-])cc2s1)NC1CCS(=O)(=O)C1 (stereo not given),0.2%,7.7%,u,u
CC(C)Oc1ccc(S(=O)(=O)N2CCOCC2)cc1NC(=O)c1cccc(S(=O)(=O)N2CCCC2)c1,x,0.7%[11.6 µM],x,x
O=C(Cn1nc(C(F)(F)F)c2c1CCCC2)NCCN1CCOCC1,8.9%,16.8%,11.7µM*,14.7µM*
COc1ccc(CCC(=O)N/N=C\c2cccs2)cc1,-2.5%,3.6%,9.28µM*,56.4%
O=C(Nc1ccc(S(=O)(=O)N2CCCC2)cc1)Nc1ccc(F)cc1F,x,-0.4%,x,x
CC(=O)N/C(=C\c1ccccc1)C(=O)OCC(=O)c1c(N)n(C)c(=O)n(C)c1=O,-0.6%,22.4%,x,x
COc1ccccc1CNC(=O)CSc1ccsc1[N+](=O)[O-],2.4%,6.6%,89.7%,-4.4%
SMILES,SARS PLP yeast,AMA1-RON2 inh,Pf growth 48h,Pf growth 96h
O=C(CC(Nc1ccccc1)c1ccc(F)cc1)c1ccccc1 (stereo not given),2.0%,-9.7%,10.3%,2.62µM*
Cc1cc2c(c(=O)n1CCc1ccccc1)C(c1ccco1)C(C#N)=C(N)O2 (stereo not given),-3.2%,22.2%,x,u
Cc1ccc(C(=O)N2c3ccccc3CC2C)o1 (stereo not given),-2.3%,-28.1%,84.7%,3.7µM*
CCC1=C2CC[C@H]3C(=O)N(C)C(=O)[C@H]3[C@H]2[C@@]2(Cc3ccccc3)C(=NCCOC)OC(=O)N2C1=O,1.6%,17.4%,37.4%,40.4%
CC[C@]12c3[nH]c4cc(CCC(=O)N(C)C)ccc4c3CCN1C(=O)[C@@H](CC(=O)NCCC1=CCCCC1)C[C@@H]2C(=O)N1CCN(C(=O)C2CC2)CC1,1.3%,-2.4%,x,x
O=C(CSc1cn[nH]n1)Nc1nc2ccccc2s1,-1.0%,81.0%,46.8%,3.7%
Clc1cc(Cl)c(OCC#CI)cc1Cl,x,x,u,13.5µM*
CC(C)c1ccc(C(=O)CC2(O)C(=O)N(CN3CCOCC3)c3ccccc32)cc1 (stereo not given),-3.0%,-1.3%,36.5%,11.7µM*
Cc1ccccc1-n1c(C)cc(/C=C(\C#N)C(=O)NCC2CCCO2)c1C (stereo not given),4.9%,2.5%,-77.5%,8.28µM*
COC(=O)C1=C(c2ccc(F)cc2OCc2ccccc2)C[C@@H]2CC[C@H]1N2C(=O)NCc1cccc(OC)c1,4.3%,-4.9%,9.28µM*,u
CCOCCCNS(=O)(=O)c1ccc2c(c1)CCN2C(=O)CC,-2.0%,8.3%,11.5%,45.0%
O=C(Nc1ccc(Cl)cc1)c1ccc(S(=O)(=O)N2CCOCC2)cc1,-0.7%,-5.5%,-18.6%,u
COc1cc(/C=C(\C#N)C(=O)NCC2CCCO2)ccc1OCC(=O)O (stereo not given),-0.2%,14.2%,34.6%,2.33µM*
NNc1nc(-c2ccccc2)cc(-c2ccccc2)n1,-3.0%,63.5%,u,4.9%
COc1ccc(-c2oc3c(c2C#CC2(O)CCCCC2)C(OC(C)=O)CCC3)cc1 (stereo not given),x,-15.2%,x,x
CCN(CC(=O)NC(c1ccccc1)c1ccccc1)Cc1nc2ccccc2c(=O)[nH]1,-0.9%,127.9%,11.7µM*,7.38µM*
